Reference: PubChem BioAssay (NCI)
About 83,000 compounds went through this panel and 20% of them were active in at least one assay; those are over-represented in the sample as a whole.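 The test compound was applied at a single concentration to cells in 96-well plates for 48 hours, and percent growth was recorded.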 The source made the active and inactive calls. How the source made its calls: active means growth percent below 10; inactive means the rest.

Tests used:
Test in all cases: NCI-60 one-dose screen, 48 h (100 = growth as untreated, 0 = no growth, -100 = all killed)
Conditions in all cases: 10 µM unless noted
SR leukemia = test system: SR leukemia
RPMI-8226 leukemia = test system: RPMI-8226 leukemia
OVCAR-8 ovarian = test system: OVCAR-8 ovarian
OVCAR-5 ovarian = test system: OVCAR-5 ovarian
OVCAR-4 ovarian = test system: OVCAR-4 ovarian
SK-OV-3 ovarian = test system: SK-OV-3 ovarian
IGROV1 ovarian = test system: IGROV1 ovarian
OVCAR-3 ovarian = test system: OVCAR-3 ovarian
HS 578T breast = test system: HS 578T breast
NCI/ADR-RES ovarian = test system: NCI/ADR-RES ovarian
BT-549 breast = test system: BT-549 breast
MDA-MB-435 melanoma = test system: MDA-MB-435 melanoma
SW-620 colon = test system: SW-620 colon
MCF7 breast = test system: MCF7 breast
HCT-116 colon = test system: HCT-116 colon
HCC-2998 colon = test system: HCC-2998 colon
KM12 colon = test system: KM12 colon
T-47D breast = test system: T-47D breast

Measured: growth

CCOc1ccc2nc(-c3cccc(OCC(=O)NC(C)C)c3)nc(Nc3ccc(-c4cn[nH]c4)cc3)c2c1
active: SR leukemia 0.178% | RPMI-8226 leukemia -18.4% | OVCAR-8 ovarian -22.7% | OVCAR-4 ovarian -60.3% | OVCAR-3 ovarian -3.59% | HS 578T breast -44.5% | BT-549 breast -44.2% | MDA-MB-435 melanoma 6.53% | SW-620 colon 7.06% | MCF7 breast -16.8% | HCT-116 colon 5.64% | KM12 colon 5.29%
inactive: OVCAR-5 ovarian 40.8% | SK-OV-3 ovarian 68.4% | IGROV1 ovarian 20.9% | NCI/ADR-RES ovarian 14.3% | HCC-2998 colon 24.6%

N#Cc1c(NC(=O)c2ccccc2I)sc2c1CCCC2
inactive: SR leukemia 38.6% | RPMI-8226 leukemia 46.4% | OVCAR-8 ovarian 51.4% | OVCAR-5 ovarian 70.8% | OVCAR-4 ovarian 79.9% | IGROV1 ovarian 50.6% | OVCAR-3 ovarian 15.7% | HS 578T breast 32.1% | NCI/ADR-RES ovarian 13.2% | T-47D breast 61.4% | BT-549 breast 52.2% | SW-620 colon 21% | MCF7 breast 15% | HCT-116 colon 26.4% | HCC-2998 colon 71.6% | KM12 colon 34.2%
active: MDA-MB-435 melanoma -4.69%

COc1ccc(C(=O)/C=C/c2cc3c(c(OC)c2)OCC(=O)N3)cc1
active: RPMI-8226 leukemia 5.42% | OVCAR-3 ovarian 2.27%
inactive: SR leukemia 20.4% | OVCAR-8 ovarian 44.8% | OVCAR-5 ovarian 45.7% | OVCAR-4 ovarian 53.7% | SK-OV-3 ovarian 103% | IGROV1 ovarian 80% | HS 578T breast 42.3% | NCI/ADR-RES ovarian 36.7% | MDA-MB-435 melanoma 26.2% | SW-620 colon 14.7% | MCF7 breast 31.5% | HCT-116 colon 11.8% | HCC-2998 colon 67.9% | KM12 colon 14.7%

COc1cc(CNC(=O)/C=C/C=C/c2ccc3c(c2)OCO3)ccc1OCc1cn(-c2ccc(Cl)c(Cl)c2)nn1
active: OVCAR-5 ovarian -19.8% | OVCAR-4 ovarian -62.7% | IGROV1 ovarian 6.63% | OVCAR-3 ovarian -62.8% | HS 578T breast 7.23% | T-47D breast -4.43% | BT-549 breast -8.89% | MDA-MB-435 melanoma -18.3% | SW-620 colon -33.4% | MCF7 breast -46.2% | HCT-116 colon -30.6% | KM12 colon 1.12%
inactive: SR leukemia 24.8% | RPMI-8226 leukemia 20.9% | OVCAR-8 ovarian 11.3% | NCI/ADR-RES ovarian 15.9% | HCC-2998 colon 51.1%

COc1cc2ccccc2cc1C(=O)NC(=S)Nc1ccc(-c2nc3ccccc3[nH]2)cc1
active: OVCAR-4 ovarian -35.9%
inactive: SR leukemia 28.3% | RPMI-8226 leukemia 71.5% | OVCAR-8 ovarian 93.1% | OVCAR-5 ovarian 103% | IGROV1 ovarian 83.2% | OVCAR-3 ovarian 55% | HS 578T breast 30.7% | NCI/ADR-RES ovarian 59.4% | T-47D breast 76.9% | BT-549 breast 45.6% | MDA-MB-435 melanoma 80.2% | SW-620 colon 80.5% | MCF7 breast 59% | HCT-116 colon 82% | HCC-2998 colon 96.3% | KM12 colon 68.2%

CCOC(=O)Cc1csc2nc(-c3ccccc3)nn12
inactive: SR leukemia 98.8% | RPMI-8226 leukemia 113% | OVCAR-8 ovarian 98.3% | OVCAR-5 ovarian 92.9% | SK-OV-3 ovarian 115% | IGROV1 ovarian 104% | OVCAR-3 ovarian 117% | HS 578T breast 103% | NCI/ADR-RES ovarian 104% | T-47D breast 92.9% | BT-549 breast 127% | MDA-MB-435 melanoma 113% | MCF7 breast 96.5% | HCT-116 colon 98.2% | HCC-2998 colon 103% | KM12 colon 105%

C=CCN1C(=O)[C@]2(SC1=S)[C@H](c1cccc(Cl)c1)CN(C)[C@]21C(=O)NC2C=CC(Cl)=C[C@H]21 (some centres undefined)
inactive: OVCAR-8 ovarian 56% | OVCAR-5 ovarian 80.5% | SK-OV-3 ovarian 58% | IGROV1 ovarian 48.3% | OVCAR-3 ovarian 38.4% | HS 578T breast 56% | NCI/ADR-RES ovarian 38.7% | T-47D breast 15.6% | BT-549 breast 34.1% | MDA-MB-435 melanoma 55.1% | SW-620 colon 30.8% | MCF7 breast 16.9% | HCT-116 colon 33.4% | HCC-2998 colon 78.2% | KM12 colon 64.1%
active: SR leukemia -22.6% | RPMI-8226 leukemia -5.81%

CCCCN1CCN(c2ccc3nc(-c4ccc5nc(-c6ccc(OCC)c(OCC)c6)[nH]c5c4)[nH]c3c2)CC1
active: RPMI-8226 leukemia -25.4% | OVCAR-8 ovarian -11.9% | OVCAR-4 ovarian -77.4% | OVCAR-3 ovarian -87.3% | BT-549 breast -23% | MDA-MB-435 melanoma -41.2% | SW-620 colon -80.3% | MCF7 breast -69.6% | HCT-116 colon -79.7% | HCC-2998 colon -80.4% | KM12 colon -65.6%
inactive: SR leukemia 14.3% | OVCAR-5 ovarian 37.7% | IGROV1 ovarian 15.1% | HS 578T breast 35.2% | NCI/ADR-RES ovarian 73%

CN1CCN(c2ccc3nc(/N=C/c4ccc5sc(-c6ccc([N+](=O)[O-])cc6)nc5c4)sc3c2)CC1
inactive: SR leukemia 91.9% | RPMI-8226 leukemia 101% | OVCAR-8 ovarian 99.6% | OVCAR-5 ovarian 107% | OVCAR-4 ovarian 105% | IGROV1 ovarian 114% | OVCAR-3 ovarian 112% | HS 578T breast 114% | NCI/ADR-RES ovarian 104% | T-47D breast 96% | BT-549 breast 92.4% | MDA-MB-435 melanoma 102% | MCF7 breast 94.7% | HCT-116 colon 107% | HCC-2998 colon 101% | KM12 colon 105%

COc1cc(NC(=O)c2cccc(-c3cc(=O)c4c(OC)c(OC)c(OC)cc4o3)c2)cc(OC)c1OC
active: RPMI-8226 leukemia 0.302% | HS 578T breast 9.2% | MDA-MB-435 melanoma 6.36%
inactive: SR leukemia 29.8% | OVCAR-8 ovarian 30.9% | OVCAR-5 ovarian 86% | OVCAR-4 ovarian 74.8% | IGROV1 ovarian 51.8% | OVCAR-3 ovarian 40.8% | NCI/ADR-RES ovarian 51.1% | BT-549 breast 27% | SW-620 colon 67% | MCF7 breast 34.3% | HCT-116 colon 48.6% | HCC-2998 colon 74.1% | KM12 colon 45.8%

CCCCN(CCCC)CCCn1c(=O)c2sc3ncccc3c2n2nnc(-c3ccccc3)c12
active: MDA-MB-435 melanoma -84.2%
inactive: SR leukemia 99.2% | RPMI-8226 leukemia 96.4% | OVCAR-8 ovarian 96.4% | OVCAR-5 ovarian 97.1% | OVCAR-4 ovarian 103% | IGROV1 ovarian 80.5% | OVCAR-3 ovarian 120% | HS 578T breast 110% | NCI/ADR-RES ovarian 108% | BT-549 breast 124% | SW-620 colon 100% | MCF7 breast 93.2% | HCT-116 colon 83.6% | HCC-2998 colon 118% | KM12 colon 107%

COc1cc2c(cc1OC)-c1ccc3cc4c(cc3c1N(CCCN1CCCCC1)C2)OCO4
active: SR leukemia -7.48%
inactive: RPMI-8226 leukemia 14.5% | OVCAR-8 ovarian 32.6% | OVCAR-5 ovarian 74.7% | SK-OV-3 ovarian 75.7% | IGROV1 ovarian 33.7% | OVCAR-3 ovarian 60.8% | HS 578T breast 56.1% | NCI/ADR-RES ovarian 54.7% | T-47D breast 59.2% | BT-549 breast 40.7% | MDA-MB-435 melanoma 69.6% | SW-620 colon 38% | MCF7 breast 46.3% | HCT-116 colon 24.6% | HCC-2998 colon 80.9% | KM12 colon 48.5%

COc1cc2c(O)n(CCCn3ccnc3)c3c4cnc5cccc(c(=O)c3c2cc1OC)c54
inactive: SR leukemia 25% | RPMI-8226 leukemia 19.4% | OVCAR-8 ovarian 35.3% | OVCAR-5 ovarian 83.1% | OVCAR-4 ovarian 50.9% | IGROV1 ovarian 46.2% | OVCAR-3 ovarian 44.7% | HS 578T breast 73.8% | NCI/ADR-RES ovarian 98.3% | BT-549 breast 27.6% | MDA-MB-435 melanoma 51% | SW-620 colon 20.4% | MCF7 breast 10.8% | HCC-2998 colon 70.4% | KM12 colon 61%
active: T-47D breast -6.91%

O=C(/C=C/C12c3ccccc3C(c3ccccc31)C1C(=O)NC(=O)C12)c1ccc(Cl)cc1 (centres undefined)
inactive: SR leukemia 13.3% | OVCAR-8 ovarian 16% | OVCAR-4 ovarian 30.4% | HS 578T breast 11.6% | T-47D breast 39.9% | MCF7 breast 10.6%
active: RPMI-8226 leukemia -10.1% | OVCAR-5 ovarian -2.53% | IGROV1 ovarian -38.6% | OVCAR-3 ovarian -57.8% | NCI/ADR-RES ovarian 4.42% | BT-549 breast 9.59% | MDA-MB-435 melanoma -19.4% | SW-620 colon -3.94% | HCT-116 colon -27.8% | HCC-2998 colon -67% | KM12 colon -36.6%

CCCCNC(=O)c1cc(NCc2cc(O)ccc2O)ccc1O
inactive: SR leukemia 41.1% | RPMI-8226 leukemia 19.3% | OVCAR-8 ovarian 87.6% | OVCAR-5 ovarian 107% | SK-OV-3 ovarian 85.8% | IGROV1 ovarian 98.4% | OVCAR-3 ovarian 54.2% | HS 578T breast 88% | NCI/ADR-RES ovarian 95% | T-47D breast 58.1% | BT-549 breast 46.1% | MDA-MB-435 melanoma 96.8% | SW-620 colon 110% | MCF7 breast 67.7% | HCT-116 colon 86.2% | HCC-2998 colon 96.4% | KM12 colon 78.4%

O=C(c1ccccc1)c1ccc(N2C(=O)C3C4c5ccccc5C(/C=C/C(=O)c5ccccn5)(c5ccccc54)C3C2=O)cc1 (centres undefined)
active: RPMI-8226 leukemia 3.95% | IGROV1 ovarian -19.8% | OVCAR-3 ovarian -54.1% | HS 578T breast 9.77% | MDA-MB-435 melanoma 4.74% | SW-620 colon 3.76% | HCT-116 colon -27.4% | KM12 colon 9.88%
inactive: SR leukemia 13.7% | OVCAR-8 ovarian 26.4% | OVCAR-5 ovarian 29.9% | OVCAR-4 ovarian 32.4% | NCI/ADR-RES ovarian 20.5% | T-47D breast 27% | BT-549 breast 22.2% | MCF7 breast 19% | HCC-2998 colon 25.3%

CN(C)CN1CCN(c2ccc3nc(-c4ccc5nc(-c6ccc(C(F)(F)F)cc6)[nH]c5c4)[nH]c3c2)CC1
inactive: SR leukemia 17.7% | RPMI-8226 leukemia 19.1% | OVCAR-8 ovarian 53% | OVCAR-5 ovarian 114% | IGROV1 ovarian 78.7% | OVCAR-3 ovarian 89.7% | HS 578T breast 52.8% | NCI/ADR-RES ovarian 97.9% | T-47D breast 61.4% | BT-549 breast 86.2% | MDA-MB-435 melanoma 40.9% | SW-620 colon 27% | HCT-116 colon 23.8% | HCC-2998 colon 84.7% | KM12 colon 26.5%
active: OVCAR-4 ovarian -4.77% | MCF7 breast 9.58%

O=C(/C=C/C12c3ccccc3C(c3ccccc31)C1C(=O)N(c3ccccc3)C(=O)C12)c1ccc(Cl)cc1 (centres undefined)
inactive: SR leukemia 16.9% | OVCAR-8 ovarian 30.7% | OVCAR-4 ovarian 17.6% | IGROV1 ovarian 10.4% | HS 578T breast 14.1% | NCI/ADR-RES ovarian 18.1% | T-47D breast 30.4% | BT-549 breast 16.1% | MCF7 breast 18.4%
active: RPMI-8226 leukemia 4.68% | OVCAR-5 ovarian 8.5% | OVCAR-3 ovarian -53.9% | MDA-MB-435 melanoma 0.197% | SW-620 colon 7.56% | HCT-116 colon -18% | HCC-2998 colon -24% | KM12 colon 7.23%
